In PubChem BioAssay (NCATS):
Results filed as inconclusive are left out. Entries that show only a call come without a potency. Calls of active or inactive are those of the source. Unless noted, calls follow the shape of the full dose curve.

Experiments:
[1] = qHTS for Inhibitors of the Functional Ribonucleoprotein Complex (vRNP) of Lassa (LASV) Arenavirus: LASV Primary Screen - GLuc reporter signal (AID 1347082; calls by dose curve; tested in HEK293 reporter line; also: nearly all actives have a fitted effect of over 60% in size; also: potency is read from the fitted curve at half-maximal effect)
[2] = qHTS for Inhibitors of the Functional Ribonucleoprotein Complex (vRNP) of Lassa (LASV) Arenavirus: Viability assay - alamar blue signal for LASV Primary Screen (AID 1347083; calls by dose curve; tested in HEK293 reporter line; also: nearly all actives have a fitted effect of over 80% in size; also: potency is read from the fitted curve at half-maximal effect)
[3] = target: Nucleoprotein (Lymphocytic choriomeningitis virus (strain Armstrong)) (UniProt P09992); experiment: qHTS for Inhibitors of the Functional Ribonucleoprotein Complex (vRNP) of Lymphocytic Choriomeningitis Arenaviruses (LCMV): LCMV Primary Screen - GLuc reporter signal (AID 1347086); also: nearly all actives have a fitted effect of over 70% in size
Chain of Nucleoprotein (Lymphocytic choriomeningitis virus (strain Armstrong)) (P09992 whole entry, looked up): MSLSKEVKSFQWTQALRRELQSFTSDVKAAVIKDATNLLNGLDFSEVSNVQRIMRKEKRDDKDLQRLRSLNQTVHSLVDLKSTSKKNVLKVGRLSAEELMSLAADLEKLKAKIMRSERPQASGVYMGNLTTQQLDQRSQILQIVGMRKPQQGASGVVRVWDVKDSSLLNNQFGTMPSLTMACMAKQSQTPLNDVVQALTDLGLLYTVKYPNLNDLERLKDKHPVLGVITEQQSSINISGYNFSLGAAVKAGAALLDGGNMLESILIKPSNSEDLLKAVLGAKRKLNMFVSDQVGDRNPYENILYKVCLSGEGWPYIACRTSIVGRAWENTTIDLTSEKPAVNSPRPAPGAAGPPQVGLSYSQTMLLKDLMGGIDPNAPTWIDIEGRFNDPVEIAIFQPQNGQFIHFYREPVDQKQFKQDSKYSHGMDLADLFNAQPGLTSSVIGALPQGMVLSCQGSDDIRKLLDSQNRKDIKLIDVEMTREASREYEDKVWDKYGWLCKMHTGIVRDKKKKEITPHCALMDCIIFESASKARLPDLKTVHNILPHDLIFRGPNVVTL

[4] = target: Cytochrome P450 3A4 (Homo sapiens) (UniProt P08684); experiment: qHTS Assay for Activators of Cytochrome P450 3A4 (AID 885; active = well fitted curve in the direction sought with a large enough effect; an effect the other way counts as inactive or inconclusive; also: nearly all actives have a fitted effect of over 65% in size)
Chain of Cytochrome P450 3A4 (Homo sapiens) (P08684 whole entry, looked up): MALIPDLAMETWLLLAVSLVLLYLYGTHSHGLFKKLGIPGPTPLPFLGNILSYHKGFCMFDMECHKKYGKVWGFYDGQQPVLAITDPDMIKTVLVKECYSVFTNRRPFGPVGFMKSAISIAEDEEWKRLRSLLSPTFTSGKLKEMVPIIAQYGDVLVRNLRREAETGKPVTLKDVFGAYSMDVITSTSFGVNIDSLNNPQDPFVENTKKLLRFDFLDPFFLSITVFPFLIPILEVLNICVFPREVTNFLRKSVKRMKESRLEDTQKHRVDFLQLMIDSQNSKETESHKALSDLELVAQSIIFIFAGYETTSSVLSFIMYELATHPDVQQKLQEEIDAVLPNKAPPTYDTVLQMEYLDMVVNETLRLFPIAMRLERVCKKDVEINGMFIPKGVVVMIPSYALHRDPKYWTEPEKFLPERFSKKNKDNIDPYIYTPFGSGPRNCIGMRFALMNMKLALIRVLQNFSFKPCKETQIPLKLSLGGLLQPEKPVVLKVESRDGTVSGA
How it was run: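 Using 20nM recombinant human CYP3A4 in potassium phosphate (200mM), substrate Luciferin-PPXE at 25uM, luminescent luciferin detection followed a 60-min RT NADPH reaction; data scaled to 57 uM ketoconazole.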

[5] = S16 Schwann cell PMP22 intronic element firefly luciferase assay (AID 624032; active = well fitted curve in the direction sought with a large enough effect; an effect the other way counts as inactive or inconclusive; also: potency is read from the fitted curve at half-maximal effect; nearly all actives have a fitted effect of over 30% in size)
How it was run: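 Rat S16 Schwann cells stably carrying a PMP22 intronic element-driven Fluc reporter were seeded overnight, then exposed to compounds for 24 h at 37 °C. Luminescence was normalized to PTC124 (positive control) and DMSO (0% activity).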

[6] = qHTS profiling of the MIPE4 collection as inhibitors of Plasmodium falciparum (DD2) proliferation (AID 743345; call rule not given here); settings: P. falciparum Dd2 in erythrocytes, SYBR Green DNA, 72 h; at 28.5 µM (top of the series) unless noted
How it was run: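 Parasite DNA was quantified by SYBR Green I fluorescence (ex 485, em 535 nm) after overnight lysis in saponin/Triton buffer at room temperature. Cultures at 0.3% parasitemia and 2.5% hematocrit were first exposed to compound for 72 h at 37 C; signals were normalised to artemisinin (0.29 uM) and vehicle wells.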

[7] = Primary qHTS for inhibitors of SARS-S pseudo-typed particle cell entry (AID 1479145); also: nearly all actives have a fitted effect of over 45% in size
[8] = Primary qHTS for Huh7 cytotoxicity: counterscreen for inhibitors of MERS-S pseudotyped particle cell entry (AID 1479147); settings: outcome: dose series up to 57.1 µM unless noted
[9] = Primary qHTS for inhibitors of MERS-S pseudo-typed particle cell entry (AID 1479149); also: nearly all actives have a fitted effect of over 60% in size
[10] = Primary qHTS for Vero E6 cytotoxicity: counterscreen for inhibitors of SARS-S pseudo-typed particle cell entry (AID 1479150); settings: outcome: dose series up to 57.1 µM unless noted
[11] = Primary qHTS to identify inhibitors of SARS-CoV-2 cell entry (AID 1645846); settings: activity change, negative = inhibition: at 57.1 µM (top of the series) unless noted; also: potency is read from the fitted curve at half-maximal effect; nearly all actives have a fitted effect of over 45% in size
How it was run: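 Using luciferase-reporting pseudoviruses carrying Wuhan-Hu-1 spike, the screen tracks entry into stably ACE2-expressing cells over 48 hr. Activity is expressed relative to spike particles versus particles lacking any fusion protein.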

[12] = qHTS for Inhibitors of the Functional Ribonucleoprotein Complex (vRNP) of Lymphocytic Choriomeningitis Arenaviruses (LCMV): Viability assay - alamar blue signal for LCMV Primary Screen (AID 1347085; calls by dose curve; tested in HEK293 reporter line; also: nearly all actives have a fitted effect of over 80% in size; also: potency is read from the fitted curve at half-maximal effect)
[13] = target: Alpha-galactosidase (Coffea arabica) (UniProt Q42656); experiment: Counterscreen for Glucocerebrosidase Inhibitors: qHTS Assay for Coffee Bean alpha-Galactosidase at pH 4.5 (AID 957; active = well fitted curve in the direction sought with a large enough effect; an effect the other way counts as inactive or inconclusive)
Chain of Alpha-galactosidase (Coffea arabica) (Q42656 whole entry, looked up): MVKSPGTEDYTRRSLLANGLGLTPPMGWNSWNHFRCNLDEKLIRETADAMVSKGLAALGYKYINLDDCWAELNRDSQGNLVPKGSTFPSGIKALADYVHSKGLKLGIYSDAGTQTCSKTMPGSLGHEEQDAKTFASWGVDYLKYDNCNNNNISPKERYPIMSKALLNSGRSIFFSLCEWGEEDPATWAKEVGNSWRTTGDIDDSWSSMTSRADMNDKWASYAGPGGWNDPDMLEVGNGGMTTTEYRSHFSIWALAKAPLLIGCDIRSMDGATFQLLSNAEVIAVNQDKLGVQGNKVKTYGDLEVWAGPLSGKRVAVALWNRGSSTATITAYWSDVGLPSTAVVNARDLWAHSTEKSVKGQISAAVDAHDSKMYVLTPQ
How it was run: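 Enzyme is added first (2 nM final), then compounds titrated from 0.7 nM to 77 uM, then 80 uM 4-methylumbelliferyl alpha-D-galactopyranoside; after 20 min at room temperature a pH 10 NaOH/glycine stop precedes fluorescence reading at 365/440 nm.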

[14] = Validation screen for inhibitors of Lassa infection (AID 463096)
[15] = Inducers of the Endoplasmic Reticulum Stress Response (ERSR) in human glioma: Validation (AID 504836; active = well fitted curve in the direction sought with a large enough effect; an effect the other way counts as inactive or inconclusive)
How it was run: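 Stably transfected U87-MG human glioma cells carrying a GRP78-based luminescent sensor were seeded at 1000 cells/well, pin-dosed with compounds and incubated 16 h. Luciferase reagent was then added, and end-point luminescence was read after 10 min at room temperature.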

[16] = target: Alpha-galactosidase (Coffea arabica) (UniProt Q42656); experiment: Counterscreen for Glucocerebrosidase Inhibitors: qHTS Assay for Coffee Bean alpha-Galactosidase at pH 5.9 (AID 998; active = well fitted curve in the direction sought with a large enough effect; an effect the other way counts as inactive or inconclusive)
How it was run: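 In 50 mM citric acid pH 5.9 with 0.005% Tween-20, coffee bean enzyme hydrolyses 80 uM 4-MU alpha-D-galactopyranoside over 20 min at RT. Activity is normalized to controls; AC50 comes from Hill-modelled concentration-response data.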

COc1cc(Cl)cn2c(-c3cccc(NC4CNC4)n3)cnc12
Potency [1]: inactive
Potency [2]: 21.7 µM (active)
Potency [3]: inactive

CCC(C(=O)O)C1CCC(C)C(C(C)C(O)C(C)C(=O)C(CC)C2OC3(C=CC(O)[C@@]4(CC[C@](C)(C5CC[C@@](O)(CC)C(C)O5)O4)O3)C(C)CC2C)O1 (stereo not given in full)
Potency [4]: inactive
Potency [5]: 0.361 µM (active)

CC=C(C)C(=O)O[C@H]1C(C)=C[C@]23C(=O)[C@@H](C=C(CO)[C@@H](O)[C@]12O)[C@H]1[C@@H](C[C@H]3C)C1(C)C
parasite growth remaining, % of DMSO control (lower = more inhibition) [6]: 78.2%

NC1=N[C@H]2[C@H](CS[C@H]2CCCCC(=O)O)N1
parasite growth remaining, % of DMSO control (lower = more inhibition) [6]: 94.1% [at 9.64 µM]

C[C@H](CCC(=O)O)[C@H]1CC[C@H]2[C@H]3[C@@H](CC[C@]12C)[C@@]1(C)CC[C@@H](O)C[C@H]1C[C@@H]3O
Potency [7]: inactive
outcome [8]: inactive
Potency [9]: inactive
outcome [10]: inactive

C[S+](C)CCC(N)C(=O)O (stereo not given)
outcome [8]: inactive
Potency [9]: inactive
outcome [10]: inactive

CCN(CC)CCCCNc1ncc2c(n1)N(C)C(=O)N(c1c(Cl)c(OC)cc(OC)c1Cl)C2
Potency [1]: 34.3 µM (active)
Potency [2]: 34.3 µM (active)
Potency [11]: 6.31 µM (active)

CC=C(C(=CC)c1ccc(O)cc1)c1ccc(O)cc1
Potency [1]: inactive
Potency [12]: 2.43 µM (active)

NC/C=C\C(=O)O
outcome [13]: inactive
Potency [14]: inactive
outcome [15]: inactive
Potency [1]: inactive
Potency [2]: inactive

CCS(=O)(=O)N1CC(CC#N)(n2cc(-c3ncnc4[nH]ccc34)cn2)C1
Potency [1]: inactive
Potency [12]: inactive
Potency [3]: inactive

Nn1nnc2ccccc21
outcome [13]: inactive
outcome [16]: inactive
Potency [14]: inactive
outcome [15]: inactive
Potency [1]: inactive
Potency [2]: inactive

O=C1NC(=O)C(=Cc2ccc(-c3ccc(F)cc3O)o2)S1
Potency [1]: inactive
Potency [12]: inactive
Potency [3]: inactive

COc1ccc(Cc2ccc(NC(N)=O)cc2)cc1-c1cccc(Cl)c1
Potency [1]: inactive
Potency [12]: 9.68 µM (active)

C[C@]12CC[C@H]3C(=CCc4cc(O)ccc43)[C@@H]1CCC2=O
Potency [1]: inactive
Potency [12]: inactive
Potency [3]: inactive

C=C1CCC2C(C)(C)[C@H](O)CC[C@@]2(C)[C@@H]1COc1cc(=O)oc2ccccc12 (stereo not given in full)
Potency [1]: inactive
Potency [12]: inactive
Potency [3]: inactive

C[C@]12CC[C@@H]3c4ccc(O)cc4CC[C@H]3[C@H]1C[C@@H](O)[C@H]2O
Potency [1]: inactive
Potency [12]: 9.68 µM (active)

C=CCc1ccc(O)c(-c2ccc(O)c(CC=C)c2)c1
Potency [1]: inactive
Potency [12]: inactive
Potency [3]: inactive

O=C(c1ccc(C=Cc2n[nH]c3ccccc23)cc1)N1CCNCC1
Potency [1]: inactive
Potency [12]: inactive
Potency [3]: inactive

C=CC(=O)Nc1cc(NC(=O)c2ccc(C)c(NC(=O)c3ccno3)c2)cc(C(F)(F)F)c1
Potency [1]: inactive
Potency [12]: inactive
Potency [3]: inactive
